Screening data from PubChem.
The list is not random: actives were taken first. Their share in the collection is about 12%.
JMJD2A Tudor inh: qHTS Assay for Inhibitors of JMJD2A-Tudor Domain; 390,000 tested, 4.4% active; Lysine-specific demethylase 4A (Homo sapiens), O75164; Potency, µM (titrated, usually from 114 µM), for inactives: top-dose activity change, negative = inhibition, usual class: inhibitors; AlphaScreen JMJD2A-Tudor / H3K4me3 peptide binding; note: % is set by controls: 0 for no effect and ±100 for the full control effect; nearly all actives have a fitted effect of over 50% in size
L3MBTL1 inh: qHTS Assay for the Inhibitors of L3MBTL1. 230,000 tested, 0.66% active. AID 485360, 2010. Potency, µM (series often up to 57.1 µM), inactives show top-dose activity, negative = inhibition, actives largely listed as inhibitors. AlphaScreen L3MBTL1–H3K9me1 peptide binding; note: % is set by controls: 0 for no effect and ±100 for the full control effect; nearly all actives have a fitted effect of over 60% in size
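AlphaScreen proximity signal between nickel-chelate acceptor and streptavidin donor beads (final 10 ug/mL) reports binding of 50 nM L3MBTL1 to 75 nM biotin-H3 K9me1 peptide; complex incubated with compounds 30 min at room temperature; cefsulodin titration as control.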
BAZ2B inh: qHTS Assay for Inhibitors of BAZ2B; Bromodomain adjacent to zinc finger domain protein 2B (Homo sapiens), Q9UIF8; AlphaScreen BAZ2B-H3K14Ac peptide displacement; Potency, µM (highest dose often 114 µM), without a hit: at the top dose activity change, negative = inhibition, most hits filed as inhibitors; 360,000 tested, 4.4% active; AID 504333, 2011; note: % is set by controls: 0 for no effect and ±100 for the full control effect; nearly all actives have a fitted effect of over 60% in size
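AlphaScreen displacement of biotin-H3(5-23)K14Ac peptide (50 nM final) from BAZ2B (50 nM final) in PBS pH 7.4, 0.01% Tween-20; complex preformed 30 min RT, then compounds (top 110 uM) 30 min RT, beads 20 min dark.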
G9a inh: qHTS Assay for Inhibitors of Histone Lysine Methyltransferase G9a; Histone-lysine N-methyltransferase EHMT2 (Homo sapiens), Q96KQ7; Potency, µM (titrated, usually from 102 µM), without a hit: top-dose activity, negative = inhibition, usual class: inhibitors; AID 504332, 2011; G9a H3K9 monomethylation, AlphaScreen, 2 h; 350,000 tested, 8.8% active; note: % is set by controls: 0 for no effect and ±100 for the full control effect; nearly all actives have a fitted effect of over 75% in size
Target sequence (Q96KQ7 913-1193 limits assumed): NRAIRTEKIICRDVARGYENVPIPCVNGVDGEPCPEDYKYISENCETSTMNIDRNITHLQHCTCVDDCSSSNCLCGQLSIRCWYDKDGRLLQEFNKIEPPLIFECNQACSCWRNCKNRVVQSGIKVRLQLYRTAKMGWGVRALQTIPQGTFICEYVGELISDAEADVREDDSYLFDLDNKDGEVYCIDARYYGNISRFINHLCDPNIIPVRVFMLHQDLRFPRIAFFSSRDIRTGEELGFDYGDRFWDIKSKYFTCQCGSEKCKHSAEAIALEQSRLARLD
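Quantitative HTS format: methyltransferase activity on a biotin-tagged H3K9 peptide is measured by AlphaScreen, using a rabbit anti-monomethyl-H3K9 antibody with streptavidin donor and anti-IgG acceptor beads. Final levels are 20 nM enzyme, 500 nM peptide, 20 uM SAM; 2 h RT.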
Sfp inh: qHTS Assay for Inhibitors of Bacillus subtilis Sfp phosphopantetheinyl transferase (PPTase); Potency, µM, for the others: largest response in the series, negative = inhibition, most hits filed as inhibitors; 4'-phosphopantetheinyl transferase ffp (Bacillus subtilis), Q9F4F7; 310,000 tested, 3.5% active; Biochemical Sfp PPTase activity, qHTS;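 note: the enzyme is Sfp with the accession as filed and its product quenches rhodamine fluorescence; 0% = enzyme reaction without inhibitor and -100% = no enzyme wells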
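Fluorescence-quenching assay: 15 nM Sfp-PPTase preincubated 15 min at room temperature with compound, then 5 uM rhodamine-CoA and 12.5 uM BHQ-2-labelled YbbR peptide added. Fluorescence (ex 525/em 598 nm) read at start and after 30 min; difference gives rate.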
HP1b binding inh: HTS for Inhibitors of HP1-beta Chromodomain Interactions with Methylated Histone Tails; Chromobox protein homolog 1 (Homo sapiens), P83916; AlphaScreen HP1-beta / biotin-H3K9me3 peptide binding; Potency, µM (top dose mostly 114 µM), without a hit: top-dose activity change, negative = inhibition, actives largely listed as inhibitors; 390,000 tested, 0.56% active; note: nearly all actives have a fitted effect of over 70% in size
Target sequence (P83916 whole entry, looked up): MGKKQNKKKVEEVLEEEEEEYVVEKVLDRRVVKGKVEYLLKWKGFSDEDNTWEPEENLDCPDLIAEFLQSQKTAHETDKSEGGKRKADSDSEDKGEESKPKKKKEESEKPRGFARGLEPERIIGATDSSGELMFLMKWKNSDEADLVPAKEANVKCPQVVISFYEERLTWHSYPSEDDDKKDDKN
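Compound inhibition of the preformed complex between 50 nM HP1-beta and 50 nM biotinylated H3K9me3 peptide was read by AlphaScreen. Buffer was PBS pH 7.4 with 0.01% Tween-20. Incubations ran 30 min at room temperature, with 10 ug/mL donor/acceptor beads.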
An asterisk follows results filed as active; ? = inconclusive; · = no result given; [ ] = remark or other dose. Calls come from the whole dose curve; as a rule, active = well fitted curve in the direction sought with a large enough effect; inconclusive = small, poorly fitted or top-dose-only effect, or another doubt; inactive = no such curve, though single readings can be large; an effect the other way counts as inactive or inconclusive. Potency is the fitted concentration of half-maximal effect.

SMILES	JMJD2A Tudor inh	L3MBTL1 inh	BAZ2B inh	G9a inh	Sfp inh	HP1b binding inh
CC1=NN(C(N)=S)C(=O)C1N=Nc1c(C)cc(C)cc1C (centres undefined)	-13.2%	·	?	6.9%	-6.5%	6.1%
O=C(NC1CC(=O)N(c2ccccc2)C1)c1ccc(S(=O)(=O)N2CCCCC2)cc1 (centres undefined)	-9.1%	·	-1.9%	5.9%[59 µM]	·	27.7%
O=C1CSC(c2cn(-c3ccccc3)nc2-c2ccccc2)N1Cc1ccco1 (centres undefined)	?	?	?	11.2µM*	4.3%	-13.5%
Cc1cc(OC(=O)c2cccc([N+](=O)[O-])c2)c(C)cc1CN1CCOCC1	?	·	?	·	-8.4%	-13.6%
CCOC(=O)c1ccc(N2Cc3ccccc3C2)cc1O	-26.7%	·	1.7%	?	2.0%	25.6%
O=C(/C=C/c1ccccc1)N1CCN(Cc2cc(=O)n3nc(-c4ccccc4)sc3n2)CC1	-5.2%	·	-1.8%	-8.4%[59 µM]	·	28.0%[57 µM]
COc1cc(Br)cc(/C=N/NC(=O)Cc2ccc(C(F)(F)F)cc2[N+](=O)[O-])c1O	89.1µM*	4.6%	8.2%	17.2%	?	-11.2%
CC(C)n1c(SCC(=O)c2ccc(F)cc2)nc2c(sc3ccccc32)c1=O	?	·	0.0%	11.4%[59 µM]	·	-0.6%
Cc1ccc(SCCOCCN2CCc3ccccc3C2)cc1	39.8µM*	8.4%	-37.0%	?	-18.3%	?
COc1ccc(C(C2C(=O)CC(C)(C)CC2=O)C2C(=O)CC(C)(C)CC2=O)cc1CO	-14.9%	·	-1.2%	?	56.2µM*	53.8%
O=C(COC(=O)/C=C/C(=O)N1CCN(c2ccccc2)CC1)NC(c1ccccc1)c1ccccc1	-29.8%	·	44.7µM*	?	-27.4%	22.4%
Cc1ccc(CNC(=O)Nc2ccc(F)cc2)n1C	?	·	-36.2%	50.1µM*	-9.8%	28.8%
CCOc1ccc(-n2ccnc(SCC(=O)NCc3cccc(OC)c3)c2=O)cc1	-14.5%	-11.9%	-1.4%	-30.1%	·	32.9%
COC(=O)N[C@@H](CCc1ccccc1)[C@]1(C(C)=O)CCCC1=O	·	·	·	·	-2.2%	·
COc1ccc(Nc2cc(C(=O)NCCc3ccc(C)cc3)c3ccccc3n2)c(OC)c1	-24.7%	·	·	-21.7%[59 µM]	·	18.5%
Cc1cc(C)nc(SCCc2ccncc2)n1	4.47µM*	-8.4%	10.3%	3.98µM*	-5.7%	21.2%
COc1cc(OC)cc(C(=O)N[C@H](C(=O)Nc2ccccc2N2CCOCC2)C(C)C)c1	0.0%	·	-14.2%	5.1%[59 µM]	9.0%	8.5%
CCOC(=O)c1c(CNCCN(CC)CC)n(C)c2cc(Br)c(OC)cc12	-31.3%	·	?	79.4µM*	0.7%	-5.2%
Cc1ccc(NC(=O)C2=CN3CCS(=O)(=O)N=C3C=C2)cc1	-13.7%	-3.3%	·	·	·	35.1%
Cc1cc(C)c2c(CC(=O)Nc3c(C(=O)Nc4ccc(Cl)cc4)oc4ccccc34)coc2c1	-21.5%	·	-8.0%	-7.4%[59 µM]	·	-2.0%
O=c1c2ccccc2nc2sc3ccccc3n12	-1.4%[11.4 µM]	-1.3%	2.8%	5.3%[59 µM]	2.0%	29.4%
COc1cccc(C(=O)/C=C/Nc2cc(C)ccc2O)c1	56.2µM*	-3.9%	?	?	?	0.4%
CCOC(=O)N1CCC(NC(=O)c2cnn(-c3ccc(OC)cc3)c2C2CCN(C(=O)OC(C)(C)C)CC2)CC1	-1.6%	·	5.5%[57.1 µM]	-32.1%[59 µM]	·	36.2%
CCn1c2ccccc2c2cc(Nc3cc(C)nc4ncnn34)ccc21	?	?	-29.8%	44.7µM*	-24.8%	-5.1%
CCN1CCN(CC(=O)N2N=C(c3ccc(OC)cc3)CC2c2ccc(OC)cc2)C(=O)C1=O (centres undefined)	79.4µM*	-11.5%	-23.4%	3.9%	16.5%	-5.9%
SMILES	JMJD2A Tudor inh	L3MBTL1 inh	BAZ2B inh	G9a inh	Sfp inh	HP1b binding inh
CN1CCN(c2ncc3nc(-c4cc(F)cc(F)c4)c(=O)n(-c4ccccc4)c3n2)CC1	·	·	·	-44.6%[12.7 µM]	-9.9%	·
C#CCSc1nnc(CNS(=O)(=O)c2ccc(Br)cc2)n1C	9.2%	·	-9.8%	5.2%	19.1%	33.9%
CNC(=O)c1ccc(NC(=O)CCNC(=O)Nc2ccccc2)cc1	-0.7%	-5.6%	-1.6%	44.7µM*	·	38.0%
CCOc1ccccc1NC(=O)Cn1c(=O)n(Cc2nc(C)no2)c(=O)c2ccccc21	11.7%	·	-3.4%	?	·	67.8%
COc1ccc(-c2ccc(CCC(=O)O)n2-c2ccccc2O)cc1	?	-22.5%	?	?	79.4µM*	15.6%
CO	·	·	·	28.4%[59 µM]	15.7%	·
COc1cc(/C=N/Nc2nc(-c3ccc(S(=O)(=O)N(C)C)cc3)cs2)ccc1O	-23.5%	-17.8%	-33.4%	14.1µM*	79.4µM*	0.6%
Nc1ccc2nc3c(=O)n(CCc4ccccc4)c(=O)[nH]c3nc2c1	-0.4%	·	6.5%	·	-18.1%	25.5%
N#CC1=C(N)C(C#N)(C#N)C(c2cccnc2)C2COCC=C12 (centres undefined)	-9.4%[57.1 µM]	11.7%	16.7%	?	-12.3%	63.8%
Cc1ccc(/C=N/NC(=O)Cn2nnc(N)n2)o1	-8.3%	3.6%	-2.6%	44.7µM*	-7.5%	27.9%
COc1ccc(-c2nc(S(=O)(=O)c3ccc(C)cc3)c(N3CCCC3)o2)cc1	?	18.8%	-24.5%	?	-19.6%	79.4µM*
Cc1ccsc1/C=N/Nc1nc(=O)[nH]nc1C	?	·	31.6µM*	4.0%	12.4%	30.2%
NC(=O)Cn1c(=O)n(CCCCCC(=O)NCc2ccccc2Cl)c(=O)c2sccc21	-11.6%	·	-1.7%	5.4%[59 µM]	·	13.0%
CC(C)CCNC(=O)C(=O)Nc1c2c(nn1-c1ccc(Cl)cc1)CSC2	-5.5%	·	-0.4%	27.5%[59 µM]	·	28.4%
COc1cc2sc(-c3ccccc3OC)c(-c3ccc(OCCN4CCOCC4)cc3)c2cc1OC	31.6µM*	-18.0%	·	·	·	?
Cc1ccc(Nc2nnc(SCC(=O)Nc3cccc(S(=O)(=O)N4CCCCC4)c3)s2)cc1	-28.4%[57.1 µM]	-14.2%	-19.9%	39.8µM*	22.2%	14.0%
Cn1cc(C(=O)O)c(=O)c2cc(S(=O)(=O)N3CCCCC3)ccc21	89.1µM*	·	-2.0%	?	·	1.7%
CCOC(=O)c1c(C)c(-c2ccccc2)n(CC(=O)NC(CC)Cc2ccccc2)c1C (centres undefined)	2.5%	·	-15.9%	19.4%[59 µM]	·	35.6%
NNC(=O)C(C(=O)OCc1ccccc1)c1ccccc1 (centres undefined)	-20.5%	·	·	·	·	·
O=C(NNC(=O)c1cccnc1)NC1CCCCC1	-8.2%	·	3.5%	-24.2%	12.7%	24.2%
